Here are results for eight compounds from article PMC11062922 (Nature Chemical Biology, 2023).

Common to all, as to set-up: species or system human, MV4-11 + K-562 + COLO205 + SK-N-BE2 + OVCAR-8
The test system of one assay is ACVR1. The conditions noted are these: read-out: apparent Kd, compound concentrations: 100 nM and 1000 nM (sheet 'Samples'), n = 1.
In the next assay the test system is ACVR2B. Conditions: read-out: apparent Kd, compound concentrations: 100 nM and 1000 nM (sheet 'Samples'), n = 1.
Another assay concerns BCR. Conditions: read-out: apparent Kd; compound concentrations: 100 nM and 1000 nM (sheet 'Samples'), CATDS: 7.0620023573944493E-2; n = 1.
The next assay relates to FLT3. The conditions noted are these: read-out: apparent Kd, compound concentrations: 100 nM and 1000 nM (sheet 'Samples'), n = 1.
The subject of the next assay is FLT4. The conditions noted are these: read-out: apparent Kd, compound concentrations: 100 nM and 1000 nM (sheet 'Samples'), n = 1.
The test system of another assay is FRK. Conditions: read-out: apparent Kd; compound concentrations: 100 nM and 1000 nM (sheet 'Samples'), CATDS: 7.6735011828902105E-2; n = 1.
For a further assay, the system named is FYN. The conditions noted are these: read-out: apparent Kd; compound concentrations: 100 nM and 1000 nM (sheet 'Samples'), CATDS: 5.82468241174715E-2; n = 1.
The next assay relates to GAK. Conditions: read-out: apparent Kd; compound concentrations: 100 nM and 1000 nM (sheet 'Samples'), CATDS: 5.5943535710341101E-2; n = 1.
A further assay concerns IRAK3. The conditions noted are these: read-out: apparent Kd; compound concentrations: 100 nM and 1000 nM (sheet 'Samples'), CATDS: 6.2537206863604394E-2; n = 1.
The subject of a further assay is PIP4K2C. Conditions: read-out: apparent Kd, compound concentrations: 100 nM and 1000 nM (sheet 'Samples'), n = 1.
In another assay the test system is RET. The conditions noted are these: read-out: apparent Kd, compound concentrations: 100 nM and 1000 nM (sheet 'Samples'), n = 1.
The test system of the next assay is RIPK2. Conditions: read-out: apparent Kd; compound concentrations: 100 nM and 1000 nM (sheet 'Samples'), CATDS: 0.18233295125810001; n = 1.
The next assay concerns STK11. The conditions noted are these: read-out: apparent Kd; compound concentrations: 100 nM and 1000 nM (sheet 'Samples'), CATDS: 4.7078768974871503E-2; n = 1.
The next assay concerns TGFBR2. Conditions: read-out: apparent Kd, compound concentrations: 100 nM and 1000 nM (sheet 'Samples'), n = 1.
The next assay has as its system ATM. The conditions noted are these: read-out: apparent Kd; compound concentrations: 100 nM and 1000 nM (sheet 'Samples'), CATDS: 0.20840274799776901; n = 1.
The test system of the next assay is CDC42BPG. Conditions: read-out: apparent Kd; compound concentrations: 100 nM and 1000 nM (sheet 'Samples'), CATDS: 7.2395541627420706E-2; n = 1.
The subject of the next assay is CLK1. The conditions noted are these: read-out: apparent Kd; compound concentrations: 100 nM and 1000 nM (sheet 'Samples'), CATDS: 0.111342996670081; n = 1.
In a further assay the test system is CLK2. Conditions: read-out: apparent Kd; compound concentrations: 100 nM and 1000 nM (sheet 'Samples'), CATDS: 0.14537230764377601; n = 1.
Another assay has as its system CLK4. Conditions: read-out: apparent Kd; compound concentrations: 100 nM and 1000 nM (sheet 'Samples'), CATDS: 9.3990878908875697E-2; n = 1.
The subject of another assay is DDX3X;DDX3Y. Conditions: read-out: apparent Kd; compound concentrations: 100 nM and 1000 nM (sheet 'Samples'), CATDS: 7.1763596621612302E-2; n = 1.
The subject of the next assay is RIPK3. The conditions noted are these: read-out: apparent Kd; compound concentrations: 100 nM and 1000 nM (sheet 'Samples'), CATDS: 7.33471794094432E-2; n = 1.
Another assay relates to DCTPP1. The conditions noted are these: read-out: apparent Kd; compound concentrations: 100 nM and 1000 nM (sheet 'Samples'), CATDS: 0.10861575043791701; n = 1.
A further assay concerns EGFR. The conditions noted are these: read-out: apparent Kd; compound concentrations: 100 nM and 1000 nM (sheet 'Samples'), CATDS: 0.49201381458362498; n = 1.
Another assay has as its system EPHA5. Conditions: read-out: apparent Kd; compound concentrations: 100 nM and 1000 nM (sheet 'Samples'), CATDS: 0.108805216819128; n = 1.
The test system of a further assay is EPHB4. The conditions noted are these: read-out: apparent Kd; compound concentrations: 100 nM and 1000 nM (sheet 'Samples'), CATDS: 0.19010178021007501; n = 1.
The test system of a further assay is PRKD1. The conditions noted are these: read-out: apparent Kd; compound concentrations: 100 nM and 1000 nM (sheet 'Samples'), CATDS: 0.12094331971113; n = 1.
In a further assay the test system is PDGFRB. Conditions: read-out: apparent Kd; compound concentrations: 100 nM and 1000 nM (sheet 'Samples'), CATDS: 0.185767501667575; n = 1.
The subject of a further assay is T1, DJA1.
T1 construct: gene DNAJA1
Conditions: read-out: apparent Kd; compound concentrations: 100 nM and 1000 nM (sheet 'Samples'), CATDS: 0.27071673816178898; n = 1.

A further assay concerns PIK3CD. The conditions noted are these: read-out: apparent Kd; compound concentrations: 100 nM and 1000 nM (sheet 'Samples'), CATDS: 0.64872041714686801; n = 1.
The next assay has as its system PI4KB. Conditions: read-out: apparent Kd; compound concentrations: 100 nM and 1000 nM (sheet 'Samples'), CATDS: 0.57979233132980301; n = 1.

Where two headings read alike, the source gives them in different places.

In the case of `Cc1ccc(Nc2ccnc(Nc3cccc(C(N)=O)c3)n2)cc1O.Cl` [GW575808A], the potency estimated from few doses in the assay on ACVR1 (CATDS: 7.6276409382360397E-2) is 534 nM; in the assay with ACVR2B (CATDS: 0.210677427457096), 77 nM; with BCR it was 645 nM; with FLT3 (CATDS: 5.3612696826146597E-2), 1450 nM; in the assay on FLT4 (CATDS: 5.6175855360763499E-2), 1240 nM; in the assay on FRK, 526 nM. For the same compound, the potency estimated from few doses in the assay on FYN was 1100 nM; in the assay with GAK, 1250 nM; with IRAK3, 894 nM; in the assay on PIP4K2C (CATDS: 5.2092814624207201E-2), 1610 nM; in the assay on RET (CATDS: 7.3825490143618097E-2), 578 nM; with RIPK2, 96.9 nM. The potency estimated from few doses was 2430 nM with STK11 and 59.4 nM with TGFBR2 (CATDS: 0.25024360667503898).

With `CCS(=O)(=O)c1ccc(OC)c(Nc2ncc(-c3cccc(C(C)=O)c3)o2)c1` [GW621431X], the potency estimated from few doses is 882 nM in the assay on ACVR1 (CATDS: 9.7395071504851799E-2); 232 nM with ATM; 2020 nM with CDC42BPG; 661 nM with CLK1; 405 nM in the assay on CLK2; 958 nM with CLK4. For the same compound, the potency estimated from few doses was 2090 nM with DDX3X;DDX3Y, 633 nM in the assay with FLT3 (CATDS: 0.113809183908987), 1930 nM in the assay with RIPK3 and 562 nM in the assay with TGFBR2 (CATDS: 0.12096887154144).

On to `COc1cc2ncnc(Nc3cccc(Cl)c3F)c2cc1O[C@H]1CC[C@@]2(CC1)NCCNC2=O` [BI00113608], for which the potency estimated from few doses in the assay on ACVR2B (CATDS: 0.10934684571165) was 1660 nM; in the assay on DCTPP1 it was 1700 nM; in the assay on EGFR it was 85.3 nM; with EPHA5, 1690 nM; with EPHB4 it was 421 nM; in the assay on PRKD1, 1220 nM. Besides, the potency estimated from few doses in the assay on RET (CATDS: 0.16960231572365) is 534 nM.

For `CC(=O)Nc1ccc(COc2ccc(Nc3ccnc4cc(-c5ccccn5)ccc34)cc2)cc1.Cl` [GW440148A], the potency estimated from few doses in the assay on ACVR2B (CATDS: 0.26489055890019297) is 482 nM; in the assay on FLT3 (CATDS: 0.189547770315381), 1250 nM; in the assay on FLT4 (CATDS: 0.63854178875025103), 88.5 nM; in the assay with PDGFRB it was 1340 nM.

In the case of `Fc1cc(Cl)ccc1Nc1ccnc2cc(I)ccc12` [GW551191X], the potency estimated from few doses with ACVR2B (CATDS: 0.26563205076169) was 1340 nM; with DJA1, 1260 nM; in the assay on PIK3CD, 203 nM.

Consider `CNc1ncnc2[nH]ncc12` [SKF-18355], for which the values for the potency estimated from few doses with ACVR2B (CATDS: 0.43951319986121201) and in the assay on PI4KB were 1910 nM and 1080 nM, respectively.

With `Cl.NC(=O)c1cccc(Nc2nccc(Nc3cccc(F)c3)n2)c1` [GW759710A], the potency estimated from few doses was 450 nM in the assay with ACVR2B (CATDS: 0.70743681093709798) and 1730 nM with PIP4K2C (CATDS: 0.38663089306687698).

With `Cc1ccc(Nc2ccnc(Nc3ccc(C)c(F)c3)n2)cc1O.Cl` [GW582868A], the potency estimated from few doses with ACVR2B (CATDS: 1) was 664 nM.
